# Unmarked numbers belong to inactive results. The source made the active and inactive calls.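 How the source made its calls, unless noted: active means mean inhibition over 43.08%, the solvent-only control mean plus 3 SD; inactive means the rest.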
# How the values were obtained:
# [1] = target: Nuclear receptor coactivator 3 (Homo sapiens) (UniProt Q9Y6Q9); experiment: SRC3 coactivator transcriptional activity inhibitors, confirmation, cell-based, luminescence, quadruplicate (AID 588792); settings: HEK293 GAL4-SRC3 luciferase reporter, at 3.6 µM, hits give high values;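 further: 0% = DMSO treated cells and 100% = gossypol at 36 µM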
# Sequence of Nuclear receptor coactivator 3 (Homo sapiens) (Q9Y6Q9 whole entry, looked up, the tested form may be a part): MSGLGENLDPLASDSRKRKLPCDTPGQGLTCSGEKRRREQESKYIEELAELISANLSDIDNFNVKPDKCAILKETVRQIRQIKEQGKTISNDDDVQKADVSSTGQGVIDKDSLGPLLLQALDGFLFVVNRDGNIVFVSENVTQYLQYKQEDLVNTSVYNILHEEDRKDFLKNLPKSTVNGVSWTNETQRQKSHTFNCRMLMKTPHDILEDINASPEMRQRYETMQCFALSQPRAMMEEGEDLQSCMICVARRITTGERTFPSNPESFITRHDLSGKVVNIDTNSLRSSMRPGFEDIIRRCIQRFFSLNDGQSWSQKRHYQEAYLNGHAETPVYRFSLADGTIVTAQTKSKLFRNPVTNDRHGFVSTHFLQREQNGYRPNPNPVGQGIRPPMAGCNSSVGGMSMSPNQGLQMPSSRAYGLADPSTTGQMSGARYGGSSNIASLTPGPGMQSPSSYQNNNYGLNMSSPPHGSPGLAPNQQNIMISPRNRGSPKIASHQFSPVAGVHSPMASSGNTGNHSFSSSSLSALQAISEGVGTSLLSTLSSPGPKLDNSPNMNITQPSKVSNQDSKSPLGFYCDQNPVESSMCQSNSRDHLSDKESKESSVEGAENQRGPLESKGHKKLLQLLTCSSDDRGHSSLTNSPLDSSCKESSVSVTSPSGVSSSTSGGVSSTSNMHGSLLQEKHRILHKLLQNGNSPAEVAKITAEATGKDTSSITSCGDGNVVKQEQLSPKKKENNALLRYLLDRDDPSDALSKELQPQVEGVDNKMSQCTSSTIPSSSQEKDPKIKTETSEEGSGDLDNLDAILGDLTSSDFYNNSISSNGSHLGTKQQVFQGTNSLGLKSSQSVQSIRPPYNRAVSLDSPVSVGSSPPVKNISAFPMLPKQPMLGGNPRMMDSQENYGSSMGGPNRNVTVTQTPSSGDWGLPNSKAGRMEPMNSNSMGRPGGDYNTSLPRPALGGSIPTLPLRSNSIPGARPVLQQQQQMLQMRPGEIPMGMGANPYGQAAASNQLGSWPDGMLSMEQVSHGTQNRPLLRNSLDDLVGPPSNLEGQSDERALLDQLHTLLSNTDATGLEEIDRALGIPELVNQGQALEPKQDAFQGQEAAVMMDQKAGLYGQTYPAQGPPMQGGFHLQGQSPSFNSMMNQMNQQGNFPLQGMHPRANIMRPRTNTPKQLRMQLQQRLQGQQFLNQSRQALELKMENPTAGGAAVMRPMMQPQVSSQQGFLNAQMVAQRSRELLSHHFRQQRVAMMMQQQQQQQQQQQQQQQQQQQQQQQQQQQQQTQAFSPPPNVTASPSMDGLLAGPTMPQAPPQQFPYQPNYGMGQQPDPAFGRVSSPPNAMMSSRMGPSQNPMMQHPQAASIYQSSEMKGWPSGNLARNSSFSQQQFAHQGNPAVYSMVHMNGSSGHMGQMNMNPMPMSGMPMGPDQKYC
# [2] = tested on: transactivating tegument protein VP16 (Human herpesvirus 1), Gal4-VP16 luciferase reporter; experiment: VP16 transactivation inhibitors, counter-screen for SRC3 inhibitor project, cell-based, luminescence, high throughput (AID 588794; in the data active means inhibition above about 30%); settings: mammalian cells, VP16-driven luciferase reporter luminescence; at 3.6 µM; hits give high values
# [3] = target: Nuclear receptor coactivator 1 (Homo sapiens) (UniProt Q15788); experiment: SRC1 coactivator transcriptional activity inhibitors, confirmation, cell-based, luminescence, quadruplicate (AID 588820;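 active means mean inhibition above 46.68%, the untreated control wells mean plus 3 SD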;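 further: 0% = DMSO wells and 100% = gossypol 36 µM treated wells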); settings: HEK293 GAL4-SRC1 luciferase reporter, at 3.6 µM, hits give high values
# Sequence of Nuclear receptor coactivator 1 (Homo sapiens) (Q15788 whole entry, looked up, the tested form may be a part): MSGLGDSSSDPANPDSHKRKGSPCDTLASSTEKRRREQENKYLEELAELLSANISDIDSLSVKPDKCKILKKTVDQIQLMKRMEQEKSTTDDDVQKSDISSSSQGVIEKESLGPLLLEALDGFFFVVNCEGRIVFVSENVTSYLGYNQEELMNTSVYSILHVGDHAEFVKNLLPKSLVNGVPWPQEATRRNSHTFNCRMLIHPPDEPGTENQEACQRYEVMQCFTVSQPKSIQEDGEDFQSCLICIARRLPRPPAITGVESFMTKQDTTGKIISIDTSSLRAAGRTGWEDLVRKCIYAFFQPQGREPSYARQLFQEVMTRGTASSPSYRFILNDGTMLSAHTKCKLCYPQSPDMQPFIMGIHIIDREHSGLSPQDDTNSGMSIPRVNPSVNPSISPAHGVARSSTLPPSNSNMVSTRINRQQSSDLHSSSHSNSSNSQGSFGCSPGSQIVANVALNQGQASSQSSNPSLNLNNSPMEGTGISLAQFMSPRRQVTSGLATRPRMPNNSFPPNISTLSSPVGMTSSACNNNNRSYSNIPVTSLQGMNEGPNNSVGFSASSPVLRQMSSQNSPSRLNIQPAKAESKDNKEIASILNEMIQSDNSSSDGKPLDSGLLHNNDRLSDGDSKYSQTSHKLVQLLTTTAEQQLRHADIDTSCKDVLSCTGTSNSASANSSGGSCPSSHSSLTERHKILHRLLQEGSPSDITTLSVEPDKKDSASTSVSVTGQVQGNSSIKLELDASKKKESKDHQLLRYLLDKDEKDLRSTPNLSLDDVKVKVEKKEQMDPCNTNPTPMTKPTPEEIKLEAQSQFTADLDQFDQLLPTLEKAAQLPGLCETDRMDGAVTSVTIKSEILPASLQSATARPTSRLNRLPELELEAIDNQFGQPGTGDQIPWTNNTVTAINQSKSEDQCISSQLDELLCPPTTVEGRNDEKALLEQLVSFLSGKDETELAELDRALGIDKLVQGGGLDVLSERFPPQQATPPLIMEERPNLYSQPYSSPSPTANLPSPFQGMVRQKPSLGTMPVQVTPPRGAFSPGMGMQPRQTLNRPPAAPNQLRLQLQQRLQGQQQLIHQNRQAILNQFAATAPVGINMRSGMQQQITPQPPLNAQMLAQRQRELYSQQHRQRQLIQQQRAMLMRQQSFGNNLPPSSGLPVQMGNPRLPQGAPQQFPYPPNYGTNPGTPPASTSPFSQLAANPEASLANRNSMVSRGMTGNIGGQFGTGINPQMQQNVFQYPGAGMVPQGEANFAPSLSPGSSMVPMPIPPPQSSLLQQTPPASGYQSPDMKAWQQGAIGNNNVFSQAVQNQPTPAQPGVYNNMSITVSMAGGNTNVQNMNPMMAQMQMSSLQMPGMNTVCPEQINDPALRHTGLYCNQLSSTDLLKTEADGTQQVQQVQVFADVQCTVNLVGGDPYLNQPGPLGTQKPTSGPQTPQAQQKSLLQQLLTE
# [4] = VP16 transactivation inhibitors, counter-screen for SRC1 inhibitor project, cell-based, luminescence, high throughput (AID 588824; in the data active means inhibition above about 25%); settings: cell-based VP16 transactivation luciferase luminescence; at 3.6 µM; hits give high values
SMILES,inhibition [1],inhibition [2],inhibition [3],inhibition [4]
O=C(Nc1c(-c2ccccc2)[nH][nH]c1=O)c1cccc(C(F)(F)F)c1,15.3%,6.35%,22%,0.94%
COc1cccc(-c2ccc3ncnc(NCc4ccc5c(c4)OCO5)c3c2)c1,37.3%,30.1% (active),45.2%,30% (active)
Cn1c(Sc2ccc(Cl)cc2)c(C=O)c2ccccc21,52.3% (active),43.6% (active),60% (active),37% (active)
O=c1[nH]cc(F)c(=O)[nH]1,14.7%,31% (active),8.56%,22.3%
COc1ccc(O)c(/C=N/NC(=O)c2c(C)nnn2-c2nonc2N)c1,25.4%,19.7%,14.4%,12%
Cc1ccc(N=c2c([N+](=O)[O-])nn(-c3ccc4c(c3)OCCO4)n2O)cc1F,36.5%,-0.46%,19.9%,-9.63%
Cc1ccc2occ(/C=N/NC(=O)c3ccncc3)c(=O)c2c1,21.2%,15.1%,20.3%,14.4%
O=C(NCc1ccccc1)c1csc(-c2cccnc2)n1,54.8% (active),30.8% (active),42.7%,37% (active)
COc1ccc(C(C(=O)NC2CCCCC2)N(C(=O)CCl)c2ccc(C)cc2)cc1 (stereo not given),71.8% (active),52.9% (active),35.7%,49.2% (active)
OCCN1CCN(C(=S)c2ccc(-c3ccccc3)cc2)CC1,35.6%,4.96%,36.8%,6.4%
COc1cc(/C=C2\CC(C(C)(C)C)C/C(=C\c3cc(OC)c(OC)c(OC)c3)C2=O)cc(OC)c1OC (stereo not given),58.4% (active),19.3%,19.8%,18.4%
COc1cc(/C=C2\SC(N)=NC2=O)cc(OC)c1,20.4%,27.3%,34.7%,18.9%
CSc1ncnc2c1ncn2CC(=O)C1CCC2C3CCC4=CC(=O)CCC4(C)C3CCC12C (stereo not given),19.5%,12.2%,-0.31%,12.1%
c1nc2sc3c(c2c2nnnn12)CCCC3,28%,24.2%,36.8%,9.37%
NC(=O)c1cc(Sc2ccccc2)nc2ccccc12,38%,16.6%,34.4%,16%
Cc1cc(C(=O)COC(=O)c2cccc(NS(C)(=O)=O)c2)c(C)n1CC1CCCO1 (stereo not given),19.3%,-22.1%,-46.9%,-54.4%
CCC(=O)c1ccc(Oc2nc3c(c(=O)n(C)c(=O)n3C)n2CC)cc1,26.3%,19.6%,29.4%,20.9%
Cc1cc(C)c2c(N)c3ccccc3nc2n1,15.2%,54.6% (active),3.44%,53.4% (active)
CCc1ccc2[nH]c3nc(N/N=C/c4cccc(O)c4)nnc3c2c1,37.2%,64.4% (active),22.6%,59.5% (active)
COc1cccc(-c2nnc3sc(C4CCCCC4)nn23)c1,64.5% (active),29.1%,57.4% (active),26.4% (active)
Nc1nccc(-c2ccc(-n3cnc4ccccc43)cc2)n1,56.7% (active),27.4%,57.7% (active),26.3% (active)
CC(=O)c1c(C)n(-c2ccccc2)c2ccc(O)cc12,50.6% (active),41.6% (active),44.7%,37.9% (active)
O=C(N/N=C/c1sc(N2CCOCC2)nc1-c1ccccc1)c1cccc(S(=O)(=O)N2CCCC2)c1,53.4% (active),67% (active),50.8% (active),72% (active)
COc1ccc(Cc2noc(CN3CCN(c4ccc(Cl)cn4)CC3)n2)cc1OC,14.7%,21.5%,6.4%,33% (active)
CCOC(=O)c1cc2sccc2n1CC(=O)N1CCc2ccccc21,43.4% (active),29.2%,31.8%,31.3% (active)
